Our source for the outcome and AC50 values is PubChem BioAssay (EPA / NIEHS).

For experiment [1], the target named is Bile acid receptor (Homo sapiens) (UniProt Q96RI1). The experiment can be described thus: OT_FXR_FXRSRC1_0480: Odyssey Thera (OT) 8-hour HEK293T Protein-Complementation Assay for Farnesoid X receptor/SRC-1 Co-activator (AID 2283383). In a few lines:
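HEK293T protein-fragment complementation assay: FXR and SRC-1 coactivator are fused to reporter fragments, and their interaction restores a fluorescent reporter. Readout was taken 8 h after dosing, with gain of signal fit relative to DMSO.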

The target in experiment [2] is AR (gene 367) (UniProt P10275). The experiment can be described thus: ACEA_AR_agonist_80hr: ACEA Biosciences xCELLigence Real-Time Cell Analysis on Androgen Receptor Agonism for Proliferation (AID 2283783).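 Note: hits increase impedance growth signal above DMSO baseline.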 A digest of the protocol: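 Proliferation of 22Rv1 prostate cancer cells tracked by electrical impedance, endpoint taken at 80 hours after dosing. Eight-point 1:4 dilutions from 100 uM maximum final, duplicate; testosterone and MG132 as positive controls, assay media as negative.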

In experiment [3] the target is AR (gene 367) (UniProt P10275). Briefly: ACEA_AR_antagonist_80hr: ACEA Biosciences xCELLigence Real-Time Cell Analysis on Androgen Receptor Antagonism for Proliferation (AID 2283787).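 Note: 22Rv1 human prostate cancer cells with growth followed by electrical impedance; hits lower the impedance growth signal relative to DMSO.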 In a few lines: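 22Rv1 cells in assay medium, growth tracked by electrical impedance; compounds eight-point 1:4 dilutions from 100 uM final, duplicate plates. Endpoint at 80 h; loss of signal versus DMSO.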

In experiment [4] the target is Ratio of Nucleoli Translocation and Cytoplasm, AR (gene 367) (UniProt P10275). Briefly: UPITT_HCI_U2OS_AR_TIF2_Nucleoli_Cytoplasm_Ratio_Agonist: University of Pittsburgh U2OS Androgen Receptor-Transcriptional Intermediary Factor 2 (AR-TIF2) Agonism High Content Imaging Assay for Ratio of Nucleoli Translocation and Cytoplasm (AID 2284000).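 Note: hits raise the red nucleolar to cytoplasm ratio above vehicle.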 A digest of the protocol: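 U2OS cells expressing RFP-tagged human AR and GFP-tagged TIF2; high-content imaging ratio of nucleolar to cytoplasmic red fluorescence, fitted as gain of signal vs DMSO. Single point at 20 uM final (0.2% DMSO); concentration-response 0.195-50 uM final (0.5% DMSO).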

The target in experiment [5] is Cytochrome P450 2C18 (Homo sapiens) (UniProt P33260). Briefly: NVS_ADME_hCYP2C18: NovaScreen (NVS) CYP450-related Enzyme Activity (ADME) Assay for human CYP2C18 (AID 2283103; active = hit-call score of the fitted dose curve at least 0.9, where 1 is the maximum; inactive = score below 0.9). A digest of the protocol: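 Cell-free recombinant human CYP2C18 with fluorogenic substrate; fluorescence intensity read 0.5 h after dosing. Single-point screen at 10 uM in duplicate, then concentration-response up to 20 uM; loss of signal fitted against acetonitrile baseline.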

Experiment [6] deals with rat CYP1A2, Cyp1a2 (gene 24297) (UniProt P04799). The experiment can be described thus: NVS_ADME_rCYP1A2: NovaScreen (NVS) CYP450-related Enzyme Activity (ADME) Assay for rat CYP1A2 (AID 2283115). A digest of the protocol:
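Cell-free recombinant rat enzyme with fluorogenic substrate, read by fluorescence intensity 1 hour after dosing. Loss of signal versus acetonitrile negative control; primary screen at 10 uM in duplicate, actives followed in concentration series.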

The target of experiment [7] is rat CYP2C12, Cyp2c12 (gene 25011) (UniProt P11510). Briefly: NVS_ADME_rCYP2C12: NovaScreen (NVS) CYP450-related Enzyme Activity (ADME) Assay for rat CYP2C12 (AID 2283119). A digest of the protocol: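 Cell-free recombinant rat CYP2C12 activity read by fluorescence 0.5 h after dosing; loss of signal versus acetonitrile control. Primary screen in duplicate at 10 uM; actives then run in concentration-response format.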

Experiment [8] deals with rat CYP2D1, Cyp2d1 (gene 266684) (UniProt P10633). The experiment can be described thus: NVS_ADME_rCYP2D1: NovaScreen (NVS) CYP450-related Enzyme Activity (ADME) Assay for rat CYP2D1 (AID 2283122). In a few lines: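 Cell-free fluorescence enzyme-activity assay on extracted rat CYP2D1 protein, read 0.75 h after dosing. Primary screen in duplicate at 10 uM; qualifying chemicals then run in concentration-response to 20 uM max, loss-of-signal versus acetonitrile baseline.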

Results filed as inconclusive are left out. The source made the active and inactive calls. Rule for the calls, unless noted: active = hit-call score of the fitted dose curve at least 0.9, where 1 is the maximum; inconclusive = response in the unintended direction; inactive = score below 0.9.

Chain of AR (gene 367) (P10275 whole entry, looked up): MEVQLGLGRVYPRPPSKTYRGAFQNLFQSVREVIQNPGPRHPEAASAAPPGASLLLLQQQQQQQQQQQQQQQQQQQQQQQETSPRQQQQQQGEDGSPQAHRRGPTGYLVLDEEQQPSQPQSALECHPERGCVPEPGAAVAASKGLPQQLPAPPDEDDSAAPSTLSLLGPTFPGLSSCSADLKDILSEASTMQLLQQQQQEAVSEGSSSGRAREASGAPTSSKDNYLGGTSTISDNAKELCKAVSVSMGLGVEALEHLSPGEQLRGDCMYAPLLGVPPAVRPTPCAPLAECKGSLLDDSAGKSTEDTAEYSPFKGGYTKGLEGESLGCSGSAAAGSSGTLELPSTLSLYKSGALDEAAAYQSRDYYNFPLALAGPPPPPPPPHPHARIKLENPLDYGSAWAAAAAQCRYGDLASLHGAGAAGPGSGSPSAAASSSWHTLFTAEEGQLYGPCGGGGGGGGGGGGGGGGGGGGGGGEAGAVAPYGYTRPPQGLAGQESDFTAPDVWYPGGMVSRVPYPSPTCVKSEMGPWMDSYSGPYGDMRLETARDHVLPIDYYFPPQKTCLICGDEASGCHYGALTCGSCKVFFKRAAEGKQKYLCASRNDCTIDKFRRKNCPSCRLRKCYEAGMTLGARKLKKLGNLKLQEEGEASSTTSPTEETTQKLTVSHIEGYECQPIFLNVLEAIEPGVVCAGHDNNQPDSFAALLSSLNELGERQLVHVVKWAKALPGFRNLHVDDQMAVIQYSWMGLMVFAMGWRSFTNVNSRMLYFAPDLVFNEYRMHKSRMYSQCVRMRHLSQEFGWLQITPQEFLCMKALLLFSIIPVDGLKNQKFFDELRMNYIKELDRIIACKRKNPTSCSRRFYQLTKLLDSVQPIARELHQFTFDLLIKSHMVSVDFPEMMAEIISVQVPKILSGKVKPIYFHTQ
Chain of rat CYP2C12, Cyp2c12 (gene 25011) (P11510 whole entry, looked up): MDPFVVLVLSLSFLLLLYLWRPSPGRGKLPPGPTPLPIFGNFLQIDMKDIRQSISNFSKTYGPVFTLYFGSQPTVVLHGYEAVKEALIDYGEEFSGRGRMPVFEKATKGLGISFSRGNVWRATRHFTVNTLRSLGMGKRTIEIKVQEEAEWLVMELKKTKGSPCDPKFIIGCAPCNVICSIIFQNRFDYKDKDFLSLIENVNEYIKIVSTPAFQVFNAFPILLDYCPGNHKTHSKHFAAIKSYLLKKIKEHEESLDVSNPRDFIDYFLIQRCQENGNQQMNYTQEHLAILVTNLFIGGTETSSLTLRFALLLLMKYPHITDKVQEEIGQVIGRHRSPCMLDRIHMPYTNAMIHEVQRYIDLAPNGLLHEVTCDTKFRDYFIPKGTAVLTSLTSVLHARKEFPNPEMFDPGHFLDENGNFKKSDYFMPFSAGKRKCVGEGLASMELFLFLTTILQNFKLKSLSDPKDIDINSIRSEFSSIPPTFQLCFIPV
Chain of rat CYP2D1, Cyp2d1 (gene 266684) (P10633 whole entry, looked up): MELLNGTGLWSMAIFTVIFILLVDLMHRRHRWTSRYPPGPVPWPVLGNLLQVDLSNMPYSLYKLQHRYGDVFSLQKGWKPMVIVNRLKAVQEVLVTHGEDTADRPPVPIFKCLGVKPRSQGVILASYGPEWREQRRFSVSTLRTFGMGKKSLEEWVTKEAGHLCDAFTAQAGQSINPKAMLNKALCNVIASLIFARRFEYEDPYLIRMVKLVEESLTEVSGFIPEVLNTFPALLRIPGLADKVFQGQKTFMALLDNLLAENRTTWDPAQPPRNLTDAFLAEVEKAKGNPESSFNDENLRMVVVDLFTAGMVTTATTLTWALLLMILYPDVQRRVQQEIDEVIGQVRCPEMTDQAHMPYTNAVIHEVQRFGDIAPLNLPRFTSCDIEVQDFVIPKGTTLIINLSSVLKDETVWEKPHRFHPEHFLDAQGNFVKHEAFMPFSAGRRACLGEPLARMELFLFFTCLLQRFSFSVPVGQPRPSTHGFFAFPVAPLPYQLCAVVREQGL
Chain of Bile acid receptor (Homo sapiens) (Q96RI1 whole entry, looked up, the tested form may be a part): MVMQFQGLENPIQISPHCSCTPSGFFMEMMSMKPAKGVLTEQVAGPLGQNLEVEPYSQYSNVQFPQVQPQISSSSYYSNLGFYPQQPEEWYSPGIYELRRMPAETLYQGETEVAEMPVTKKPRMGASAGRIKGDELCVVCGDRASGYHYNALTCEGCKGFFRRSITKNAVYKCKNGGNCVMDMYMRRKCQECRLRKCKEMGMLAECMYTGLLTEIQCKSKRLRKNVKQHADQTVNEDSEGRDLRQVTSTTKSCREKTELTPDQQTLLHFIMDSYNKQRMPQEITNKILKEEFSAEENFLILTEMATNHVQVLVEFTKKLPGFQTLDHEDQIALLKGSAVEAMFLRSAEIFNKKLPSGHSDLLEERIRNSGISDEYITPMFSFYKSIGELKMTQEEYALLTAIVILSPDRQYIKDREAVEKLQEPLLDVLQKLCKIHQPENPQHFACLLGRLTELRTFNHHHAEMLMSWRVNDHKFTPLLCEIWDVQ
Chain of Ratio of Nucleoli Translocation and Cytoplasm, AR (gene 367) (P10275 whole entry, looked up): as the sequence (P10275 whole entry, looked up) above
Chain of Cytochrome P450 2C18 (Homo sapiens) (P33260 whole entry, looked up): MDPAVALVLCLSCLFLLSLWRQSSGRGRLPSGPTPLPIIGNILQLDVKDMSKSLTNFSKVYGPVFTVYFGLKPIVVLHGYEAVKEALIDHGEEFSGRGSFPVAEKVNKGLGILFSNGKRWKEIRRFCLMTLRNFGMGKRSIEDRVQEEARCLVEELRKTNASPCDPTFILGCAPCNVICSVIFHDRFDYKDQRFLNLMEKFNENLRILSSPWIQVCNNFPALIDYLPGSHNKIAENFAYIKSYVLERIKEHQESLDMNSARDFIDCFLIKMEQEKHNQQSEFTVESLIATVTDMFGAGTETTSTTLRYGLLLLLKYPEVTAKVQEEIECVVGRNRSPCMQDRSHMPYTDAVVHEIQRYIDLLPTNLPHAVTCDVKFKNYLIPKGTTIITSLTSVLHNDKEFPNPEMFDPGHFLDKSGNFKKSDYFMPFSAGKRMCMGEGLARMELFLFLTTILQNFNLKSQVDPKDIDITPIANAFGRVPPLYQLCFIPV
Chain of rat CYP1A2, Cyp1a2 (gene 24297) (P04799 whole entry, looked up): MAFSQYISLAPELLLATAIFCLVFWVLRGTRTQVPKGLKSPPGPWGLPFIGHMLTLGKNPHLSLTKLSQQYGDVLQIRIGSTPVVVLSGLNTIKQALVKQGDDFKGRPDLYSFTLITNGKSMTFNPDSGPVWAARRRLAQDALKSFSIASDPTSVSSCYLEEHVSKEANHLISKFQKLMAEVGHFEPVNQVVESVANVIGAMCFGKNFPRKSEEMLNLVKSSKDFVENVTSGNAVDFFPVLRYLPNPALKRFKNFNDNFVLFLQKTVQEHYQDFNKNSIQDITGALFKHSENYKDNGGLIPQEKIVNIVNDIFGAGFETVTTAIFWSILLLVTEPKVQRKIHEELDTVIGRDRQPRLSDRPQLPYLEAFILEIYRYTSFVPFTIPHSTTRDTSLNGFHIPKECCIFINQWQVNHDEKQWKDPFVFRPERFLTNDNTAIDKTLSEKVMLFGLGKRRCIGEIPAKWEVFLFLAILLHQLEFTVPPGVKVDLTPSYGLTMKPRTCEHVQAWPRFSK

In the case of `c1ccc2c(c1)CCCC2`, the result (in experiment [1]; with AR (gene 367) [2]; in the experiment with AR (gene 367) [3]; in experiment [4]) was inactive.
The AC50 is the concentration at which the activity in the assay is half-maximal. Take `CCCCOCCOCCOCc1cc2c(cc1CCC)OCO2`: the AC50 was 4.47 µM (active) in experiment [5] and 5.69 µM (active) in experiment [8]. For the same molecule, the result in experiment [6] and in experiment [7] was inactive.
